Results as given in PubChem BioAssay (NCI).
The panel holds about 83,000 compounds, 20% with a hit somewhere; the sample as a whole holds those more often.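 Growth was measured after 48 h exposure to one concentration of compound in 96-well plates. Values under 10 count as active.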 Activity calls are given as the source filed them.

Key:
Assay in all cases: NCI-60 one-dose screen, 48 h (100 = growth as untreated, 0 = no growth, -100 = all killed)
Settings in all cases: 10 µM unless noted
HCT-15 colon = system: HCT-15 colon
HT29 colon = system: HT29 colon
SNB-75 CNS = system: SNB-75 CNS
SNB-19 CNS = system: SNB-19 CNS
U251 CNS = system: U251 CNS
PC-3 prostate = system: PC-3 prostate
SK-MEL-5 melanoma = system: SK-MEL-5 melanoma
UACC-62 melanoma = system: UACC-62 melanoma
LOX IMVI melanoma = system: LOX IMVI melanoma
SK-MEL-28 melanoma = system: SK-MEL-28 melanoma

Measured: growth

CCCCCc1c(C)[nH]c(/C=C2\N=C(c3ccc[nH]3)C=C2OCc2ccccc2)c1C
active: HCT-15 colon -60% [100 µM] | HT29 colon -80.9% [100 µM] | SNB-75 CNS -78.1% [100 µM] | SNB-19 CNS -92.8% [100 µM] | U251 CNS -93.7% [100 µM] | PC-3 prostate -69.5% [100 µM] | SK-MEL-5 melanoma -66.9% [100 µM] | UACC-62 melanoma -92.7% [100 µM] | LOX IMVI melanoma -62.6% [100 µM] | SK-MEL-28 melanoma -89.8% [100 µM]

BrC1CC(Br)c2c1c1c(c3c2C(Br)CC3Br)C(Br)CC1Br (stereo not given)
inactive: HCT-15 colon 97.6% | HT29 colon 86.7% | SNB-75 CNS 68.6% | SNB-19 CNS 98.7% | U251 CNS 88.7% | PC-3 prostate 81.5% | SK-MEL-5 melanoma 99.8% | UACC-62 melanoma 82.4% | LOX IMVI melanoma 73.7% | SK-MEL-28 melanoma 119%

COCCOCCOCCOCCOc1ccc2c(c1)C(=O)c1nc3ncccc3c(=O)n1-2
active: HCT-15 colon -95.6% | HT29 colon -39.3% | SNB-75 CNS -61.1% | SNB-19 CNS -87% | U251 CNS -63.6% | PC-3 prostate -8.58% | SK-MEL-5 melanoma -100% | UACC-62 melanoma -97.2% | LOX IMVI melanoma -87.7% | SK-MEL-28 melanoma -75.3%

CCCCN1c2nc3ccccc3cc2Sc2cc3ccccc3nc21
inactive: HCT-15 colon 94.9% | HT29 colon 95.2% | SNB-75 CNS 107% | SNB-19 CNS 107% | U251 CNS 109% | PC-3 prostate 78.6% | SK-MEL-5 melanoma 82.1% | UACC-62 melanoma 91.7% | LOX IMVI melanoma 103% | SK-MEL-28 melanoma 116%

CCOC(=O)C(C(=O)OCC)C1CCCCC1
inactive: HCT-15 colon 99% | HT29 colon 102% | SNB-75 CNS 87.6% | SNB-19 CNS 102% | U251 CNS 86% | PC-3 prostate 94.3% | SK-MEL-5 melanoma 109% | UACC-62 melanoma 99.2% | LOX IMVI melanoma 110% | SK-MEL-28 melanoma 106%

Cc1ccc(S(=O)(=O)N2CCN(C(=O)CSc3nc4ccc(C)cc4[nH]3)CC2)cc1
inactive: HCT-15 colon 110% | HT29 colon 117% | SNB-75 CNS 109% | SNB-19 CNS 100% | U251 CNS 106% | PC-3 prostate 88.3% | SK-MEL-5 melanoma 116% | UACC-62 melanoma 82.3% | LOX IMVI melanoma 101% | SK-MEL-28 melanoma 85.3%

CN(C)c1ncnc2c1ncn2C1CCCCO1 (stereo not given)
inactive: HCT-15 colon 100% | HT29 colon 109% | SNB-75 CNS 86.4% | SNB-19 CNS 97.1% | U251 CNS 108% | PC-3 prostate 91.3% | SK-MEL-5 melanoma 107% | UACC-62 melanoma 84.5% | LOX IMVI melanoma 101% | SK-MEL-28 melanoma 97.6%

CSc1nc(-c2ccc(O)cc2O)c2c(=O)[nH]c(Nc3ccc(S(=O)(=O)Nc4nc(C)cc(C)n4)cc3)nc2n1
inactive: HCT-15 colon 104% | HT29 colon 113% | SNB-75 CNS 73.1% | SNB-19 CNS 96.1% | U251 CNS 100% | PC-3 prostate 88% | SK-MEL-5 melanoma 109% | UACC-62 melanoma 92.7% | LOX IMVI melanoma 99% | SK-MEL-28 melanoma 97.8%

COc1cc(/C=C/C(=O)C(C(=O)/C=C/c2ccc(OC(=O)CCNC34CC5CC(CC(C5)C3)C4)c(OC)c2)C(=O)CCNC23CC4CC(CC(C4)C2)C3)ccc1OC(=O)CCNC12CC3CC(CC(C3)C1)C2 (stereo not given)
inactive: SNB-19 CNS 39.2% | PC-3 prostate 13.6% | UACC-62 melanoma 20.2%
active: HCT-15 colon -18.2% | HT29 colon -71.6% | SNB-75 CNS -32.3% | U251 CNS 7.57% | SK-MEL-5 melanoma -36.8% | LOX IMVI melanoma -72.7% | SK-MEL-28 melanoma -8.59%

CCCCCCCCCCN1CCC(N2CCCCC2)CC1
inactive: SNB-19 CNS 28.2% | PC-3 prostate 16%
active: HCT-15 colon -5.57% | HT29 colon -38.9% | SNB-75 CNS -47.8% | U251 CNS 4.67% | SK-MEL-5 melanoma -96.9% | UACC-62 melanoma -79.7% | LOX IMVI melanoma -72.8% | SK-MEL-28 melanoma -29.1%

COc1cc(/C=N/OC(=O)Nc2ccccc2)cc(OC)c1OC
inactive: HCT-15 colon 112% | HT29 colon 104% | SNB-75 CNS 85.2% | SNB-19 CNS 105% | U251 CNS 107% | PC-3 prostate 91.1% | SK-MEL-5 melanoma 102% | UACC-62 melanoma 90.5% | LOX IMVI melanoma 90.6% | SK-MEL-28 melanoma 104%

COc1ccc(N2CCN(CC(=O)N3CCN(c4nnc(-c5ccc(Cl)cc5)c(-c5ccc(Cl)cc5)n4)CC3)CC2)cc1
inactive: HCT-15 colon 45% | HT29 colon 40.9% | SNB-75 CNS 76.3% | SNB-19 CNS 76% | U251 CNS 52.3% | PC-3 prostate 22.5% | SK-MEL-5 melanoma 38% | UACC-62 melanoma 66.6% | LOX IMVI melanoma 49.6% | SK-MEL-28 melanoma 71.5%

NC(=O)NC1(C(=O)O)CCCC1
inactive: HCT-15 colon 99.9% | HT29 colon 108% | SNB-75 CNS 100% | SNB-19 CNS 113% | U251 CNS 99.9% | PC-3 prostate 100% | SK-MEL-5 melanoma 111% | UACC-62 melanoma 115% | LOX IMVI melanoma 103% | SK-MEL-28 melanoma 122%

N#Cc1c(NC(=O)c2ccco2)[n+]([O-])c2ccccc2[n+]1[O-]
inactive: HCT-15 colon 116% | HT29 colon 109% | SNB-75 CNS 104% | SNB-19 CNS 96.8% | U251 CNS 106% | PC-3 prostate 130% | SK-MEL-5 melanoma 91% | UACC-62 melanoma 81% | LOX IMVI melanoma 98.3% | SK-MEL-28 melanoma 104%

N#Cc1c(-c2ccc(F)cc2)n2c(nc1=O)SC(=O)C2=O
inactive: HCT-15 colon 106% | HT29 colon 105% | SNB-75 CNS 83.8% | SNB-19 CNS 103% | U251 CNS 92.2% | PC-3 prostate 92.1% | SK-MEL-5 melanoma 96.5% | UACC-62 melanoma 80.2% | LOX IMVI melanoma 87.3% | SK-MEL-28 melanoma 102%

O=[N+]([O-])c1ccc(N=Nc2c(Cl)cc(O)cc2Cl)cc1
active: HCT-15 colon -25.7% | HT29 colon 8.53% | SNB-75 CNS -10.4% | PC-3 prostate 8.4% | SK-MEL-5 melanoma -58.7% | UACC-62 melanoma -44.1% | LOX IMVI melanoma -12.7% | SK-MEL-28 melanoma 5.72%
inactive: SNB-19 CNS 20.1% | U251 CNS 10%

O=C(CC(C(=O)c1ccccc1)N1CCN(Cc2ccccc2)CC1)c1ccccc1 (stereo not given)
inactive: HCT-15 colon 57% | HT29 colon 54.7% | SNB-75 CNS 91.7% | SNB-19 CNS 99.4% | U251 CNS 74.9% | PC-3 prostate 93.8% | SK-MEL-5 melanoma 103% | UACC-62 melanoma 101% | LOX IMVI melanoma 73.4% | SK-MEL-28 melanoma 112%

Cc1sc2nc(NCCc3cccs3)[nH]c(=O)c2c1C
inactive: HCT-15 colon 59.6% | HT29 colon 85.1% | SNB-75 CNS 90.1% | SNB-19 CNS 90.2% | U251 CNS 75.8% | PC-3 prostate 71.9% | SK-MEL-5 melanoma 90.8% | UACC-62 melanoma 63.1% | LOX IMVI melanoma 88.7% | SK-MEL-28 melanoma 100%

CCCCCN1C(=O)CCC1=O
inactive: HCT-15 colon 106% | HT29 colon 102% | SNB-75 CNS 98.6% | SNB-19 CNS 101% | U251 CNS 99% | PC-3 prostate 95.1% | SK-MEL-5 melanoma 102% | UACC-62 melanoma 99.3% | LOX IMVI melanoma 102% | SK-MEL-28 melanoma 110%

CCOC(=O)/C=C1/SC(=Nc2ccc(C#N)cc2)N(Cc2ccco2)C1=O
inactive: HT29 colon 35% | SNB-75 CNS 83.3% | SNB-19 CNS 67.1% | U251 CNS 59.8% | PC-3 prostate 20.2% | SK-MEL-5 melanoma 62.5% | UACC-62 melanoma 35.5% | SK-MEL-28 melanoma 38.5%
active: HCT-15 colon -4.1% | LOX IMVI melanoma -73.2%

Cc1nn(-c2ccccc2)cc1/C=C1\SC(N2CCCCC2)=NC1=O
inactive: HCT-15 colon 22% | HT29 colon 55.4% | SNB-75 CNS 102% | SNB-19 CNS 82.5% | U251 CNS 79.4% | PC-3 prostate 71% | SK-MEL-5 melanoma 68.8% | UACC-62 melanoma 78.4% | LOX IMVI melanoma 68.1% | SK-MEL-28 melanoma 108%

CC(=O)N1N=C(c2ccc(Nc3nc(NCCO)nc(NCCO)n3)cc2)CC1c1ccc(Cl)cc1 (stereo not given)
inactive: HCT-15 colon 94.5% | HT29 colon 86.8% | SNB-75 CNS 84.7% | SNB-19 CNS 86.3% | U251 CNS 94.3% | PC-3 prostate 81.4% | SK-MEL-5 melanoma 98.3% | UACC-62 melanoma 107% | LOX IMVI melanoma 93.6% | SK-MEL-28 melanoma 104%

COc1cnc2c(c1)C(=O)c1c-2n(CCCN2CCC(O)CC2)c(=O)c2cc(F)ccc12
inactive: SNB-19 CNS 14% | SK-MEL-28 melanoma 13.2%
active: HCT-15 colon 7.5% | HT29 colon -20.6% | SNB-75 CNS -16.9% | U251 CNS -28.4% | PC-3 prostate 3.1% | SK-MEL-5 melanoma -98.9% | UACC-62 melanoma -40.8% | LOX IMVI melanoma -70.3%

Cc1cc2c(cc1C)[n+](Cc1ccc3ccccc3n1)cn2Cc1ccc2ccccc2n1
inactive: HCT-15 colon 66.2% | SNB-19 CNS 16.4% | SK-MEL-28 melanoma 10.2%
active: HT29 colon -14.5% | SNB-75 CNS -1.25% | U251 CNS 7.2% | PC-3 prostate -7.23% | SK-MEL-5 melanoma -93.1% | UACC-62 melanoma -38.1% | LOX IMVI melanoma -56.9%

CS(=O)(=O)N1CCN(Cc2cc3nc(-c4cccc5[nH]ncc45)nc(N4CCOCC4)c3s2)CC1 (tested in a mixture with another compound)
inactive: HCT-15 colon 14.2% | SNB-19 CNS 28% | U251 CNS 30.5% | LOX IMVI melanoma 18.8% | SK-MEL-28 melanoma 10.6%
active: HT29 colon 9.57% | SNB-75 CNS -3.36% | PC-3 prostate 6.61% | SK-MEL-5 melanoma -0.161% | UACC-62 melanoma -13.5%
